Data on 102 compounds can be found in PubChem BioAssay AID493027 (The Scripps Research Institute Molecular Screening Center, 2011).

Hit rate of the full screen: of about 2,000 compounds, about 45 (2%) were called active. This is one part of a sample in which actives are shown more often than they occur.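 Rule for the calls: active = inhibition above the screen-wide mean inhibition plus 3 SD (cut at about 44% in these data); inactive = the rest.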

The target of the experiment is Perilipin-1 (Homo sapiens) + 1-acylglycerol-3-phosphate O-acyltransferase ABHD5 (Homo sapiens) (UniProt O60240+Q8WTS1). In words: blockers of ABHD5 binding to perilipin-1 – cell lysate, split luciferase complementation, luminescence, NIH validation set, pilot screen (AID 493027).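 For inhibition: 0% = DMSO wells with the 100% control not disclosed.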 The conditions noted are these: split G. princeps luciferase complementation, 4 h; at 7.9 µM, active compounds read high.
Chain of Perilipin-1 (Homo sapiens) + 1-acylglycerol-3-phosphate O-acyltransferase ABHD5 (Homo sapiens) (O60240 whole entry, looked up): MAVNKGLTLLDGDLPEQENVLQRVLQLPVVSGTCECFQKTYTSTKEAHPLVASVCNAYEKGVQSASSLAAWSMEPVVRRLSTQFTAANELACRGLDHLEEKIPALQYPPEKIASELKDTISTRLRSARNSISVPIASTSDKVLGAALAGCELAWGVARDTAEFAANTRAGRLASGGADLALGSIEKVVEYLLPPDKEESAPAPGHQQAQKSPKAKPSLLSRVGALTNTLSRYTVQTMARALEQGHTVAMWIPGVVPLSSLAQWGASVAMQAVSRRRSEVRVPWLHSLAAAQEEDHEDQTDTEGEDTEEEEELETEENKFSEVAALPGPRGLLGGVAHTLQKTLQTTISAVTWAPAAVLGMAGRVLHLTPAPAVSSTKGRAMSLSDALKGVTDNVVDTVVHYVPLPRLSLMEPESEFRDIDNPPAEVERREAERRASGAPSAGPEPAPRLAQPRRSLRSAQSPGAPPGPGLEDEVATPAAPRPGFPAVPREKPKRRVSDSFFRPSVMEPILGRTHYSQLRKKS
Chain of Perilipin-1 (Homo sapiens) + 1-acylglycerol-3-phosphate O-acyltransferase ABHD5 (Homo sapiens) (Q8WTS1 whole entry, looked up): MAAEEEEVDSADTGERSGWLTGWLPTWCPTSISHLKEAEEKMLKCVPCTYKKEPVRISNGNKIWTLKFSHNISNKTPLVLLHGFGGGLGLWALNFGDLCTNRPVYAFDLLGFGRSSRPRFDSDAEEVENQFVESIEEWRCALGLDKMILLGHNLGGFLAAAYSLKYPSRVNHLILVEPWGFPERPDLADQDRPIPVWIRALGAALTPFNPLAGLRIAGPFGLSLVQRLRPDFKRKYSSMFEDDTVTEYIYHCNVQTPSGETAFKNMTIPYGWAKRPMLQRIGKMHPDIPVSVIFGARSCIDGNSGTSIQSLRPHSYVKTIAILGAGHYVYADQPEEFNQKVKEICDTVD
With `COC(=O)c1cc(=O)c2ccc(OC)cc2o1`, the inhibition (commonly the relative decrease from the control value, in per cent) was -10.3% (inactive).
As to `Cc1ccc2[nH]c3c(c2c1)CN(C)CC3`, the inhibition was -2.27% (inactive).
In the case of `COc1ccc2cc(C(=O)OC(C)C)sc(=O)c2c1OC`, the inhibition is 3.53% (inactive).
As to `COc1ccc2oc(=O)c(C(=O)N3CCN(c4ccccc4)CC3)cc2c1`, the inhibition was 9.05% (inactive).
As for `CSCCC(NC(=O)OC(C)(C)C)C(=O)Oc1ccc2c(=O)c(-c3ccc4c(c3)OCCO4)coc2c1` (configuration not stated), the figure is 67.4% (active); as for `Cc1ccccc1C(=O)NCC(=O)O`, 0.22% (inactive); as for `COc1cccc(OC2OC3COC(C)(C)OC3C(O)C2NC(C)=O)c1` (configuration not stated), -10.2% (inactive).
The value for `CC(=O)NCCCCCCNC(C)=O` was 3.05% (inactive); that for `COc1ccc(/C=C/C(=O)Nc2ccccc2C(=O)O)cc1OC` was -6.48% (inactive).
As for `COc1ccc2c(c1O)Cc1ccccc1C2=O`, the figure is 12% (inactive); as for `CCCCC/C=C\C[C@H](O)/C=C/c1cccc(C[C@H](O)CCCCO)n1`, 57.6% (active).
With `COC(=O)C1=C(C)NC(C)=C(C(=O)OC)C1c1ccccc1[N+](=O)[O-]`, the inhibition entry is “active”.
The value for `COc1ccc2[nH]c3c(=O)n(/N=C/[C@H]4C(C)C=C(C)CC4C)c(=O)[nH]c3c2c1` (some centres not stated) was 23.9% (inactive); that for `NS(=O)(=O)c1cc2c(cc1Cl)NC(C1C[C@H]3C=C[C@@H]1C3)NS2(=O)=O` (some centres not stated) was 0.4% (inactive).
The value for `COc1ccc(CCN=CC2=C(O)CC(C)(C)CC2=O)cc1` was -4.85% (inactive).
As for `CC(=O)N(C(C)=O)c1nc2nc(C)cc(C)n2n1`, the figure is -0.49% (inactive); as for `O=C(O)c1cc2cc(Cl)cc(Cl)c2oc1=O`, 1.22% (inactive); as for `CC(C)C12CN3CC(C(C)C)(CN(C1)C3c1ccccc1)C2O` (configuration not stated), -10.6% (inactive).
On to `Cc1cc(O)c2/c(=N\N)c(-c3csc(C)n3)coc2c1`, for which the inhibition is 5.2% (inactive).
As for `O=C(CCCCCCCC(=O)c1ccccc1)c1ccccc1`, the figure is -5.61% (inactive); as for `COc1ccccc1NC(=O)C12CCC(C)(C(=O)C1)C2(C)C` (configuration not stated), -0.67% (inactive); as for `CCOc1ccc2nc(NC(=O)NC3CCCCC3)sc2c1`, -5.14% (inactive).
As for `CCN1/C(=C/C=C/C=C/c2sc3ccccc3[n+]2CC)Sc2ccccc21`, the figure is 52.7% (active); as for `Oc1[nH]c2ccccc2c1N=Nc1ccccc1`, -0.17% (inactive).
As for `CC(C)=CCC/C(C)=C/CC/C(C)=C/CC/C(C)=C/CC1=C(C)C(=O)c2ccccc2C1=O`, the figure is 18.4% (inactive).
Turning to `CCN(CCCCCN(C)C)Cc1cc2ccccc2o1`, the inhibition is -7.75% (inactive).
Consider `COC(=O)[C@@H](N)CS`, for which the inhibition is 65.9% (active).
In the case of `CC1(c2ccccc2)CC(C)(C)N2C(=O)C(=O)c3cccc1c32` (configuration not stated), the inhibition was 65.7% (active).
As for `CC(C)(C)OC(=O)N1CC(O)CC1C(=O)OCC(=O)c1ccc(Cl)cc1` (configuration not stated), the figure is -9.04% (inactive); as for `COc1ccc(C(=O)Oc2ccc3c(C)cc(=O)oc3c2C(C)=O)cc1`, 0.69% (inactive); as for `Cc1nc(C(=O)Nc2ccccc2Cl)cc2c1[nH]c1ccccc12`, -0.62% (inactive).
The value for `Cc1ccc2c(c1)OC(=O)CC2c1ccccc1` (configuration not stated) was -5.39% (inactive); that for `COc1ccc(O)c(C(=O)/C=C/c2cc3ccccc3o2)c1` was 66.9% (active); that for `CC(=O)CCc1oc2ccccc2c1-c1ccccc1` was -1.83% (inactive).
As to `O=c1c2ccccc2nnn1Cc1cccc2ccccc12`, the inhibition is 7.22% (inactive).
In the case of `COc1ccc(-c2nc3c(=O)n(C)c(=O)[nH]c3n2CCc2ccccc2)cc1`, the inhibition was -1.13% (inactive).
As for `N#C/C(=C/c1ccccc1)C(=O)NCc1ccccc1`, the figure is 53.3% (active); as for `COc1ccc(C2C(C#N)=C(N)Oc3cc(C)[nH]c(=O)c32)c(OC)c1OC` (configuration not stated), -14.5% (inactive).
The value for `COc1ccccc1/C=C/C(=O)c1c2c(c(C)[nH]c1=O)CCCC2` was 28.8% (inactive); that for `Cc1ccc(S(=O)(=O)N[C@@H](Cc2ccccc2)C(=O)CCl)cc1` was 82.3% (active).
As for `CCOC(=O)N1CCN(Cc2nc(Cc3cccc(F)c3)no2)CC1`, the figure is -1.53% (inactive); as for `Oc1ccccc1OCCOc1ccccc1OCCOc1ccccc1O`, 8.26% (inactive); as for `CCOc1ccc2ccccc2c1CNc1nnnn1C`, -8.53% (inactive).
On to `COc1ccc(C(=O)COc2ccc(F)cc2)c(O)c1`, for which the inhibition was -7.26% (inactive).
On to `CC[n+]1c(C)sc2cc(C)ccc21`, for which the inhibition was 0.88% (inactive).
As for `Cc1ccc2[nH]c3c(c2c1)CCNC3=O`, the figure is -4.86% (inactive).
Regarding `Cc1ccc(C2=NOC(=O)/C2=C\C=C\c2ccccc2)cc1`, the inhibition is 95.6% (active).
Take `COc1ccc2oc(=O)c(C(=O)Nc3ccccc3-c3ccccc3)cc2c1`: the inhibition is -7.96% (inactive).
As for `O=C(/C=C/c1ccc2c(c1)OCCCO2)c1ccc2ccccc2c1O`, the inhibition was 17.8% (inactive).
The value for `COC(=O)c1cc(-c2ccc(C)o2)nc2ccccc12` was 78% (active); that for `O=C(Nc1ccccc1)OCC1CCCN2CCCCC12` (configuration not stated) was -5.9% (inactive); that for `CC1(C)CC(CC(=O)Nc2nccs2)(c2ccccc2)CCO1` (configuration not stated) was -1.2% (inactive).
As for `COc1ccc(/C=C2\CCn3c2nc2cc(C(=O)O)ccc2c3=O)cc1OC`, the figure is -6.3% (inactive); as for `N#C/C(=C\c1ccc(O)c(O)c1)C(=O)NCCCc1ccccc1`, 37.9% (inactive).
The value for `C[C@H]([C@@H](N)C(=O)N[C@@H](C(=O)O)[C@@H]1O[C@H](n2ccc(=O)[nH]c2=O)[C@@H](O)[C@H]1O)[C@@H](O)c1ccc(O)cn1` was 8.07% (inactive); that for `COc1ccc(C2C(=O)c3ccccc3C2=O)cc1` was -2.92% (inactive); that for `O=C(OCCN1CCCC1)C1(c2ccccc2)CCCC1` was -8.49% (inactive).
Regarding `CN(C)CCCN1c2ccccc2Sc2ccccc21`, the inhibition is -3.33% (inactive).
As for `COc1ccc(C=O)c(OC)c1`, the inhibition is 0.71% (inactive).
As for `CN=C1c2cc3cc(OC)ccc3n2CCN1C`, the figure is 3.44% (inactive); as for `COc1ccc(CCNC(=O)c2ccc(Cl)cc2)cc1OC`, -5.87% (inactive); as for `c1ccc2c3c(c(CN4CCCCC4)cc2c1)COC3`, -4.68% (inactive).
The value for `COc1cccc(/C=C/C(=O)c2c(O)cc(C)oc2=O)c1O` was 47.8% (active); that for `CCOC(=O)C1=C(C)NC(C)=C(C(=O)OC)C1c1cccc([N+](=O)[O-])c1` (configuration not stated) was 8.95% (inactive); that for `CC(CCCC(C)(C)O)NC(=O)c1ccc(OC2CCN(C(=O)C3CC3)CC2)cc1` (configuration not stated) was -7.27% (inactive).
The value for `COc1cc(/C=C/C(=O)CC(=O)/C=C/c2ccc(O)c(OC)c2)ccc1O` was 50.4% (active); that for `Nc1ccc(S(N)(=O)=O)cc1N` was 1.88% (inactive).
Take `CCc1ccc(/C=C2\SC(=S)N(CCC(=O)N3CCN(C)CC3)C2=O)cc1`: the inhibition was -12.7% (inactive).
As for `COc1ccccc1C(CCN(Cc1ccccc1)C(C)=O)c1ccco1` (configuration not stated), the figure is 9.44% (inactive); as for `O=C(Nc1cccc(Cl)c1)N1CCN2C(=O)c3ccccc3C12c1ccccc1` (configuration not stated), 6.94% (inactive); as for `O=C(O)CCSc1nc2ccccc2s1`, 0.7% (inactive).
Consider `COc1ccc(NC(=O)C2C(=O)N(CCO)C3(C)CC2c2ccccc2O3)cc1` (configuration not stated), for which the inhibition is -10.9% (inactive).
The value for `Cc1cc(-c2nn(-c3ccccc3F)cc2CN2CCC(O)CC2)c(C)s1` was -2.82% (inactive).
The value for `CC[n+]1ccc2cc(OC)c(OC)cc2c1Cc1ccc(OC)c(OC)c1` was -12.6% (inactive); that for `COc1ccc(C2=CC(=O)C=CC2=O)cc1` was 73.7% (active).
The value for `COc1ccc(OC)c(-n2c(Cn3c(-c4ccccn4)nc4ccccc43)n[nH]c2=S)c1` was -10.2% (inactive).
On to `O=P(O)(O)CP(=O)(O)O`, for which the inhibition was -4.16% (inactive).
The value for `COc1cc(OC)c(C2C(C#N)=C(N)OC3=C2C(=O)CC(C)(C)C3)cc1OC` (configuration not stated) was -0.37% (inactive); that for `CCCCNC(=O)NS(=O)(=O)c1ccc(C)cc1` was -10.7% (inactive).
The value for `C[C@]12CCC3C(CC=C4C[C@@H](O)CC[C@@]43C)C1CCC2[C@]1(C)CCC(=O)O1` (some centres not stated) was 0.59% (inactive); that for `CC(=O)N1CCN2C(=O)C1CCCC(=O)c1cc(C(C)C)ccc12` (configuration not stated) was 0.46% (inactive); that for `COc1cc(/C=C(\C#N)C(=O)N2CCc3ccccc32)ccc1O` was 42.5% (inactive).
As to `CC1(C)c2ccccc2N2CC(=O)N(CC(N)=O)C21C` (configuration not stated), the inhibition was 4.18% (inactive).
As for `COC(=O)c1ccc2c(c1)C(=O)/C(=C/c1ccc(O)cc1)O2`, the figure is 7.53% (inactive); as for `COc1ccccc1C(=O)c1cc2ccc(O)cc2oc1=O`, 4.61% (inactive).
The value for `Cc1cccc(OCC(=O)Nc2ccc(C(=O)NCC(C)C)cc2)c1` was -6.6% (inactive); that for `O=C(c1ccco1)N(CCC(c1ccccc1)c1ccco1)Cc1ccco1` (configuration not stated) was 56.6% (active); that for `O=C1C(Cc2c[nH]c3ccccc23)NC(=S)N1Cc1ccccc1` (configuration not stated) was -4.43% (inactive).
The value for `COc1ccc(Cc2noc(CN(C)CC3(N4CCOCC4)CCCCC3)n2)cc1OC` was -1.95% (inactive); that for `OCCC1CN(Cc2nc(-c3ccccc3)cs2)CCN1Cc1ccc(F)cc1` (configuration not stated) was -1.6% (inactive); that for `COc1cccc2c(=O)c3ccccc3oc12` was -14.7% (inactive).
In the case of `COc1ccc(CCN(C)CC(=O)Nc2cc(C)nc3ccccc23)cc1OC`, the inhibition is 3.27% (inactive).
As for `Cc1ccc(NC(=O)CSc2nc(O)c(Cc3ccccc3)c(=O)n2-c2ccccc2)cc1`, the figure is 5.86% (inactive); as for `CC(=O)/C=C/c1ccc(C)o1`, 18.2% (inactive); as for `CC(C)C(=O)Nc1c(O)c2ccccc2[nH]c1=O`, -16.2% (inactive).
As for `O=C(Cc1ccccc1)NCC(=O)OCC(=O)c1ccccc1Cl`, the figure is -13.7% (inactive); as for `COc1ccccc1C(=O)Oc1ccc2c(c1)O/C(=C\c1ccncc1)C2=O`, 45.6% (active).
The value for `c1cc(-c2ccncc2)ccn1` was -6.1% (inactive); that for `CCCOc1ccc(-c2cc(C(=O)NCC3CCCO3)c3ccccc3n2)cc1` (configuration not stated) was -2.49% (inactive); that for `CC1(C)C(C=C(Cl)Cl)C1C(=O)N1CCN(Cc2ccccc2)CC1` (configuration not stated) was -10.6% (inactive).
Take `O=C(/C=C/c1ccc2c(c1)OCO2)c1ccccn1`: the inhibition was 51.3% (active).
The value for `O=C(/C=C/c1ccccc1)NC(=O)c1ccccc1O` was 4.79% (inactive).
